From ChEMBL document CHEMBL1157539, “Thousands of chemical starting points for antimalarial lead identification” (Nature, 2010)

How the values were obtained:
Format in all cases: functional
Plasmodium falciparum [1] = assay: GSK_TCMDC: Inhibition of Plasmodium falciparum 3D7 in whole red blood cells, using parasite LDH activity as an index of growth. Test compounds present at 2uM
Plasmodium falciparum [2] = assay: GSK_TCMDC: Inhibition of Plasmodium falciparum Dd2 in whole red blood cells, using parasite LDH activity as an index of growth. Test compounds present at 2uM
HepG2 = assay: GSK_TCMDC: Percent inhibition of human HepG2 cell line. Test compounds present at 10uM.

SMILES	Inhibition (Plasmodium falciparum [1]) [%]	Inhibition (Plasmodium falciparum [2]) [%]	Inhibition (HepG2) [%]
N=C(N)Nc1ccc(C(=O)O)c(O)c1	94	1	0
CCCCOP(=O)(OCCCC)C(=Cc1ccc(O)c2ccccc12)P(=O)(OCCCC)OCCCC	84	64	1
Cc1nc2nc(N)nc(N)c2c(C)c1Cc1ccccc1I.Cl	96	0	63
CCCOc1ccc(-c2nonc2NC(=O)c2cccc(OC)c2)cc1OCCC	94	100	18
CC(C)CNCc1ccc(-c2cccc(CN(CCN(C)C)C(=O)NCCc3ccccc3)c2)cc1.O=C(O)C(F)(F)F	91	37	33
CN1CCCN(Cc2cccc(-c3cccc(NS(=O)(=O)c4cccc5cccnc45)c3)c2)CC1.O=C(O)C(F)(F)F	97	74	21
Cc1nnc(Sc2ncnc3scc(-c4ccc(F)cc4)c23)s1	99	50	13
Br.CCCN(CCCCCCN(CCC)CCc1ccc(O)c(O)c1)CCc1ccc(O)cc1	90	5	0
CC(C)=C(C(=O)OCc1ccccc1)N1C(=O)[C@@H](NC(c2ccccc2)(c2ccccc2)c2ccccc2)[C@H]1[S+]([O-])CC(=O)OC(C)(C)C (stereo partly drawn)	92	78	0
CCN1CCN(c2cc(C)c3cc(NC(=O)c4cccc(C(F)(F)F)c4)ccc3n2)CC1	100	85	24
Cc1cccc2nc(-c3cccc(-c4ccc(NC(=O)NCc5cccc(F)c5)cc4)c3)[nH]c12	100	83	40
